About 83,000 compounds went through this panel and 20% of them were active in at least one assay; those are over-represented in the sample as a whole.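 A percent growth of 40 corresponds to 60% growth inhibition; 0 means no net growth; -100 means all cells died. Active threshold: below 10.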 A number with no mark means an inactive call. The source made the active and inactive calls.
What was measured:
Test in all cases: NCI-60 one-dose screen, 48 h (100 = growth as untreated, 0 = no growth, -100 = all killed)
SR leukemia = details: 10 µM unless noted
RPMI-8226 leukemia = details: 10 µM unless noted
OVCAR-8 ovarian = details: 10 µM unless noted
OVCAR-5 ovarian = details: 10 µM unless noted
OVCAR-4 ovarian = details: 10 µM unless noted
SK-OV-3 ovarian = details: 10 µM unless noted
IGROV1 ovarian = details: 10 µM unless noted
OVCAR-3 ovarian = details: 10 µM unless noted
HS 578T breast = details: 10 µM
NCI/ADR-RES ovarian = details: 10 µM unless noted
T-47D breast = details: 10 µM unless noted
BT-549 breast = details: 10 µM unless noted
MDA-MB-435 melanoma = details: 10 µM unless noted
SW-620 colon = details: 10 µM unless noted
MCF7 breast = details: 10 µM unless noted
HCT-116 colon = details: 10 µM unless noted
HCC-2998 colon = details: 10 µM unless noted
KM12 colon = details: 10 µM unless noted

| SMILES | growth (SR leukemia) | growth (RPMI-8226 leukemia) | growth (OVCAR-8 ovarian) | growth (OVCAR-5 ovarian) | growth (OVCAR-4 ovarian) | growth (SK-OV-3 ovarian) | growth (IGROV1 ovarian) | growth (OVCAR-3 ovarian) | growth (HS 578T breast) | growth (NCI/ADR-RES ovarian) | growth (T-47D breast) | growth (BT-549 breast) | growth (MDA-MB-435 melanoma) | growth (SW-620 colon) | growth (MCF7 breast) | growth (HCT-116 colon) | growth (HCC-2998 colon) | growth (KM12 colon) |
| --- | --- | --- | --- | --- | --- | --- | --- | --- | --- | --- | --- | --- | --- | --- | --- | --- | --- | --- |
| CCCc1n(Cc2ccc3ccccc3c2)c2ccccc2[n+]1Cc1ccc2ccccc2c1 | -46.7% (active) | -60.9% (active) | -71.3% (active) | -27.1% (active) | -16% (active) | -21.5% (active) | -64.8% (active) | -76.8% (active) | -8.47% (active) | 79.4% | -9.39% (active) | -76.6% (active) | -82.8% (active) | -74.2% (active) | -64.4% (active) | -91.2% (active) | -57.2% (active) | -75% (active) |
| COC(=O)C(C)NC1=C(Cl)C(=O)C(NC(C)C(=O)OC)=C(Cl)C1=O (stereo not drawn) | 92.9% | 96.1% | 94.2% | 111% | 78.6% | 105% | 120% | 61.2% | 113% | 101% | 96.6% | 99.4% | 75.7% | 104% | 82.2% | 97.9% | 106% | 96.8% |
| CC(C)OC(=O)c1ccc([N+](=O)[O-])cc1 | 102% | 98.5% | 108% | 112% | 111% | 107% | 119% | 117% | 112% | 104% | 108% | 113% | 125% | 109% | 117% | 110% | 113% | 113% |
| C=C(C)[C@@H]1CC[C@]2(C)[C@H](CC=C3[C@@H]4C[C@](C)(C(=O)N5CCN(C)CC5)CC[C@]4(C)CC[C@]32C)[C@@]1(C)CCC#N | 39.4% | 32% | 74.7% | 88.2% | 62.9% | 63.3% | 76.4% | 55.3% | 81.4% | 75.6% | 42.4% | 56.6% | 51.3% | 57.1% | 34.1% | 26.7% | 70.6% | – |
| Cc1cc(C)c2c(NC(=O)Nc3ccc(Cl)c(Cl)c3)n[nH]c2n1 | 96.6% | 100% | 110% | 101% | 93.2% | 100% | 111% | 113% | 114% | 102% | 93.3% | 104% | 92.8% | 112% | 82.6% | 108% | 115% | 104% |
| CN(C)c1ccc(C(c2ccccc2)c2ccc(N(C)C)cc2)cc1 | 68.2% | 57.4% | 90.9% | 94% | 99.8% | 106% | 113% | 94.9% | 98.8% | 85% | 86.7% | 101% | 97% | 93.4% | 90.3% | 80.6% | 95.7% | 91.5% |
| O=C1Nc2ccccc2/C1=C/c1c[nH]c2ccccc12 | 77.5% | 77.1% | 84.9% | 105% | 71.7% | 95.7% | 2.73% (active) | 93.5% | 67.6% | 89.6% | 68.3% | 73.5% | 92.3% | 100% | 63.2% | 79.2% | 98.6% | 23.1% |
| Cc1cccc(C(=O)O)n1 | 120% | -8.6% (active) | 74.4% | 100% | 101% | 119% | 72% | 115% | 118% | 107% | 106% | 109% | 95.8% | 103% | 104% | 99.2% | 98.7% | – |
| Cc1ccc(N=CNN=C(N)N)cc1 | 76.9% | 99.4% | 91% | 99.5% | 94.5% | 104% | 103% | 112% | 140% | 108% | 98.8% | 108% | 112% | 108% | 99% | 103% | 108% | – |
| O=C(/C=C/c1cccc([N+](=O)[O-])c1)c1ccc(Nc2nc(N3CCCCC3)nc(N3CCCCC3)n2)cc1 | 90.6% | 7.95% (active) | 95.2% | 110% | 97.6% | 97.4% | 88.1% | 91.5% | 103% | 103% | 78.6% | 91.8% | -11.7% (active) | 94.2% | 19.4% | -34.5% (active) | 81.8% | 85.5% |
| C=CCn1c(C)nc2cc(Nc3nc(N4CCOCC4)nc4nc[nH]c34)ccc21 | 85.6% | 71.9% | 87.3% | 74.1% | 88.4% | 82.6% | 72.9% | 97.7% | 57.3% | 108% | 75.4% | 90.3% | 100% | 93.1% | 86.5% | 91.4% | 100% | 101% |
| COc1ccc2[nH]c(C(=O)OCc3ccc4c(Br)cc(Br)c(O)c4n3)cc2c1 | 2.81% (active) | -24.2% (active) | -27.7% (active) | -48.4% (active) | -44.2% (active) | 62.6% | -90.9% (active) | -91.3% (active) | -15.4% (active) | -30.6% (active) | -51.9% (active) | -88.2% (active) | -72.4% (active) | -72.8% (active) | -36.8% (active) | -74.8% (active) | -77.7% (active) | – |
| COc1ccc2[nH]c(O)c(/C=c3/ccc4c(c3)N=C(c3ccc(F)cc3)N=4)c2c1 | 59.8% | 76.5% | 76.9% | 113% | -38.2% (active) | 62.9% | -7.41% (active) | 75.3% | 51.1% | 75.2% | 28.3% | 26.7% | 57.8% | 41.3% | 41.7% | -22.6% (active) | 104% | 74.9% |
| O=c1[nH]cnc2nc[nH]c12 | 48.8% | 93.5% | 76.9% | 98.5% | 94.5% | 121% | 109% | 174% | 123% | 97.8% | 111% | 105% | 93.5% | 105% | 95.4% | 98.1% | 101% | 196% |
| COc1ccc2[nH]cc(/C=C3\C(=O)Nc4ccccc43)c2c1 | 2.21% (active) | 31.3% | 31.9% | 52.9% | 54.6% | 38.9% | -21.9% (active) | 35.5% | 33.2% | 23.1% | 36.6% | 48.5% | -41.6% (active) | 11.4% | 16.3% | 17.9% | 36% | – |
| Cc1[nH]nc2ccc3nc(-c4ccc5[nH]ncc5c4)c4c(c3c12)CCCC4 | 1.09% (active) | 13% | 28.2% | 46.6% | 38.4% | -19.6% (active) | 11.9% | 32.8% | -6.38% (active) | 40% | 24.1% | 18.5% | 3.38% (active) | 6.74% (active) | 28% | 6.66% (active) | 45.2% | 12.6% |
